Test results taken from PubChem BioAssay AID687036 (The Scripps Research Institute Molecular Screening Center, 2013).
The whole screen tested about 3,300 compounds, of which about 1,400 (42%) were called active.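 How the source made its calls: active means mean inhibition across replicates above the hit cutoff derived for the earlier primary screen (cut at about 22% in these data); inactive means the rest.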 So high a share suggests a set chosen from earlier hits. The list is a sample of the results.

molecular target: Protein arginine N-methyltransferase 1 (Homo sapiens) (UniProt Q99873); test: PRMT1 methyltransferase inhibitors, confirmation, biochemical, fluorescence polarization, triplicate (AID 687036); conditions: recombinant His-PRMT1, activity-based probe fluorescence polarization; at 2.79 µM; active compounds read high
Sequence (Q99873 whole entry, looked up): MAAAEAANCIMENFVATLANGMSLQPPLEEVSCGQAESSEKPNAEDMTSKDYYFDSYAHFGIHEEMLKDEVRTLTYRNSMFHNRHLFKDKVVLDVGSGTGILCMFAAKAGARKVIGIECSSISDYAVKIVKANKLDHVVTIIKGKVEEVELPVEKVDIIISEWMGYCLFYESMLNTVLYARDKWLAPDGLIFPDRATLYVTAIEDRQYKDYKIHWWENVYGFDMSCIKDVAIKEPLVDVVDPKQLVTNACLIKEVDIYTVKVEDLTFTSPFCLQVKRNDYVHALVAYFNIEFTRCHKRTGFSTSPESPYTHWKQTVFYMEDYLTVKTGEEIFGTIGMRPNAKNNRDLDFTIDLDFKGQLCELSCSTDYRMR

Compound	inhibition
CCN1/C(=C/C(=S)Nc2ccccc2)Sc2ccccc21	24.8% (active)
Cc1ccc(N2C(=O)CC(Sc3ncn[nH]3)C2=O)cc1 (stereo not given)	24.3% (active)
Cc1nnc(SCC2=C(C(=O)O)N3C(=O)C(NC(=O)Cn4nc(C)c(Cl)c4C)C3SC2)s1 (stereo not given)	6.51% (inactive)
CC(=O)N1CC(C)c2scc(C)[n+]2-c2ccccc21 (stereo not given)	50.9% (active)
Cc1cccc2cc3c(N)c(C(=O)N4CCCc5ccccc54)sc3nc12	-2.12% (inactive)
CSc1nc(C)cc(SC(C(C)=O)C(=O)Nc2ccccc2)n1 (stereo not given)	22.5% (active)
Cc1ccc(OS(=O)(=O)c2ccc(-c3csc(C)n3)s2)c(C)c1	8.35% (inactive)
CCOC(=O)c1ccc(N2C(=O)CC(N3CCC(C(=O)OCC)CC3)C2=O)cc1 (stereo not given)	1.87% (inactive)
O=C(NC1=CC(=O)c2ccccc2C1=O)c1ccccc1	42.6% (active)
Brc1ccccc1C1Nc2cccc3cccc(c23)N1	29.4% (active)
NC(=O)c1c(Nc2nc3c(F)cccc3s2)sc2c1CCCC2	-3.26% (inactive)
CN(C)c1ccc(C(CC(=O)O)C(=O)O)cc1 (stereo not given)	5.11% (inactive)
Cc1ccc(-c2nn(-c3ccccc3)cc2/C=C2\SC(=S)N(CCCCCC(=O)O)C2=O)o1	18.1% (inactive)
COc1ccc(N2C(=O)CC(Sc3n[nH]c(-c4ccc(C)cc4)n3)C2=O)cc1 (stereo not given)	59% (active)
Cc1ccc(CNC(=O)CCS(=O)(=O)c2ccc3c(c2)CC(C)N3C(=O)C2CC2)o1 (stereo not given)	5.73% (inactive)
COc1ccc(C(=O)COC(=O)COc2ccc(C)c(C)c2)cc1	3.72% (inactive)
Cc1cccc(Oc2c([N+](=O)[O-])c(=O)n(C)c3ccccc23)c1	9.75% (inactive)
CC(C(=O)Nc1ccc(O)c(C(=O)O)c1)N1C(=O)/C(=C/c2cccs2)SC1=S (stereo not given)	12% (inactive)

Compound	inhibition
CC(C)(C)NC(=O)COc1ccc(CNc2ccc3[nH]c(=O)[nH]c3c2)cc1	4.62% (inactive)
COc1ccc(CCN2C(=O)CC(N3CCC(C(N)=O)CC3)C2=O)cc1OC (stereo not given)	12.1% (inactive)
CCC(c1nnnn1Cc1ccco1)N(CCc1ccccc1)Cc1cc2ccc(OC)cc2[nH]c1=O (stereo not given)	5.74% (inactive)
O=C(CC1N=C2c3ccccc3N=C(SCc3ccccc3Cl)N2C1=O)NCc1ccco1 (stereo not given)	5.28% (inactive)
O=C1C=CC(=O)N1c1ccc(N2CCCCC2)cc1	82.8% (active)
c1ccc(C(=NNc2nc3ccccc3s2)c2ccccn2)cc1	22.1% (active)
COc1ccc(N2C(=O)/C(=C\c3ccco3)N=C2SCC(N)=O)cc1Cl	5.26% (inactive)
COC(=O)c1ccc(NCc2cc(O)ccc2O)cc1	22.6% (active)
Clc1cccc(-c2nc3nc4ccccc4nc3n2Cc2ccco2)c1	19.7% (inactive)
O=C(Nc1nc(-c2ccco2)c(-c2ccco2)s1)c1ccco1	30.4% (active)
S=c1[nH]nc(-c2ccco2)n1/N=C/c1ccc(Br)s1	13.1% (inactive)
O=C(CSc1cccc[n+]1[O-])c1ccc(-c2ccccc2)cc1	25.6% (active)
CCOC(=O)C(Sc1ncc(C#N)c(N)n1)C(C)C (stereo not given)	37% (active)
O=C(CN1CCN(c2ccc(O)cc2)CC1)NC1CCCc2ccccc21 (stereo not given)	-0.09% (inactive)
N#CC1=C(N)Oc2[nH]c(=S)[nH]c(=O)c2C12C(=O)Nc1ccccc12 (stereo not given)	66.4% (active)
COc1ccccc1-n1c(SCC(=O)Nc2ccc(Cl)cc2)nc(O)c(Cc2ccccc2)c1=O	18.7% (inactive)
O=C(CN1C(=O)S/C(=C\c2ccccc2F)C1=O)NCCCn1ccnc1	-3.11% (inactive)
